Measured values taken from PubChem BioAssay AID1220 (Sanford-Burnham Center for Chemical Genomics, 2008).
About 1,300 (0.68%) of roughly 190,000 compounds were called active. No stated cut-off is given here; in the data, active means inhibition above about 50%; inactive means the rest. The sample as a whole holds a higher share of actives than the screen did.

What follows are compounds tested against Mannose-6-phosphate isomerase (Homo sapiens) (UniProt P34949) (assay: human PMI inhibitors, high substrate, primary screen, biochemical, fluorescence intensity, high mannose 6-phosphate (AID 1220)). Settings: recombinant PMI enzyme, coupled fluorescence intensity; at 20 µM; stronger effect = higher value.
Chain of Mannose-6-phosphate isomerase (Homo sapiens) (P34949 whole entry, looked up): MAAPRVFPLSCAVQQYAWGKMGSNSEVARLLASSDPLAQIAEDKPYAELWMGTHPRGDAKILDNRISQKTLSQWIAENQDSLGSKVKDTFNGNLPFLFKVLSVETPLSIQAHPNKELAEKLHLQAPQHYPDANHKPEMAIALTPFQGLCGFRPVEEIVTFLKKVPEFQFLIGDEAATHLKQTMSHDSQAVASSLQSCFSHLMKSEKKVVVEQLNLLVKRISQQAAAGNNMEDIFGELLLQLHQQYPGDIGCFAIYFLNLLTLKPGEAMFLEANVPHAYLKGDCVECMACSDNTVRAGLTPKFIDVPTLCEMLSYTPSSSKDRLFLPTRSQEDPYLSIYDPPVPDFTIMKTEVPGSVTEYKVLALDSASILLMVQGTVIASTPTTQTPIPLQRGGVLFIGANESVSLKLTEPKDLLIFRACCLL

inhibition, active:
COc1ccc(NC(=S)Nc2cccc(Cl)c2)cc1OC 61.4%, CCOc1ccc(C(Nc2cccnc2)c2cc(Cl)c3cccnc3c2O)cc1 (stereo unspecified) 66%, O=C(/C=C/c1ccc(-c2ccccc2[N+](=O)[O-])o1)c1ccco1 51.7%, COCCNC(=O)c1ccc2c(c1)NC(=O)CS2 53.7%, O=C1NC(c2ccc(-c3ccccc3[N+](=O)[O-])o2)C(C(=O)c2ccccc2)C(O)(C(F)(F)F)N1 (stereo unspecified) 50.5%, Cc1cc(C)cc(NC(=S)/C(=C(\[O-])c2ccc(Cl)s2)[n+]2cccc(C)c2)c1 51.9%, COc1ccc(C2=NN(c3nc(C)cc(C)n3)C(=O)C2)cc1 51.6%, CCOC(=O)C(NC(=O)Nc1cccc(C)n1)(OCC(F)(F)F)C(F)(F)F (stereo unspecified) 59.1%, Cc1cc(C)nc(-n2cc(C(=O)c3cc(F)ccc3O)cn2)n1 52.4%, COc1cc2c(C#N)c(N3CCN(c4ccccc4OC)CC3)nc(N)c2c(N)n1 54%, COc1ccc(NC(=S)Nc2ncccc2C)cc1OC 55.1%, COc1ccc(Br)cc1C1CC(=O)N2CN(Cc3ccccc3)CSC2=C1C#N (stereo unspecified) 55.7%, CCN(CC)c1ccc(C=Nc2cc(C)cc(C)c2)c(O)c1 52.8%, Cc1ccccc1NC(=S)N1CCCC1 52.6%, C#Cc1ccc([C@@H]2C=C(C(=O)NCc3ccccc3)O[C@H](OCc3ccc(CO)cc3)C2)cc1 50.8%, O=C(CNC(=S)N(CCCN1CCOCC1)Cc1cccs1)N1CCCCCC1 55.1%, CCCN1C(=O)S/C(=C\c2ccc(N3CCOCC3)o2)C1=O 52.4%, CCN(CC)c1ccc(/C=N/N=C(N)N)c(O)c1 64%, COc1ccc2nc(SC)c(C#N)cc2c1 52.1%, Cc1cc(C)c(S(=O)(=O)/N=C2/C=C(Sc3ncn[nH]3)C(=O)c3ccccc32)cc1C 90.3%, CC[n+]1ccc(C[n+]2ccccc2)c2ccccc21 97.1%

inhibition, inactive:
O=C(Nc1ccc(S(=O)(=O)NCc2ccccc2)cc1)Nc1ccc2c(c1)OCO2 8.6%, O=C(NCc1ccccc1)Nc1cccn(Cc2ccccc2F)c1=O 20.5%, CCN(CC)S(=O)(=O)c1cccc(C(=O)N/N=C/c2cc(OC)c(O)c(OC)c2)c1 15.5%, CC(C)(C)NC(=O)Nc1ccc2nccnc2c1 35.1%, Cc1csc(=Nc2c(C)n(C)n(-c3ccccc3)c2=O)n1-c1ccccc1 5.3%, Cn1c(=O)[nH]c(=O)c2c1nc(N1CCCC1)n2CC(O)COc1ccccc1 (stereo unspecified) 3.3%, Cc1nc2ccc(C(C(F)(F)F)(C(F)(F)F)C(F)(F)F)cc2[nH]1 14.4%, COc1ccc(N(Cc2cc3cc(OC)ccc3[nH]c2=O)C(=O)C2CCCO2)cc1 (stereo unspecified) 7.7%, COc1ccccc1N1CCN(Cc2cc(Br)c(O)c3ncccc23)CC1 43.7%, c1ccc(COc2cccc(CNCc3ccccn3)c2)cc1 -10.4%, O=C(c1ccco1)N1CCN(C(c2ccc(F)cc2)c2nnnn2Cc2cccs2)CC1 (stereo unspecified) -6%, CCN=c1scc(-c2ccco2)n1/N=C/c1ccc(OC)c(O)c1 -17.3%, Cc1nn(CCc2nn[nH]n2)c2nc(-c3ccc(Br)cc3)cc(C(F)(F)F)c12 4.9%, CN1CCN(C(c2ccccn2)c2cc(Cl)c3cccnc3c2O)CC1 (stereo unspecified) 43.8%, COc1ccccc1NC(=O)Nc1ccc2[nH]c(=O)[nH]c2c1 6.1%, Cc1nc2ccc(NC(=S)NC3CC3)cc2nc1C 46.4%, Cc1cccc(-c2n[nH]c(=S)n2C)c1 -8.8%, COc1ccc(CNC(=S)Nc2cccc(C)c2)cc1 7.5%, Cc1ccc(NC(=S)Nc2cccc3cnccc23)c(C)c1 25.7%, CNC(=O)c1ccc(-c2sc3nc(N4CCOCC4)c4c(c3c2N)CC(C)(C)OC4)o1 48.4%, COc1ccc(N(CC(=O)NCc2ccccc2OC)S(=O)(=O)c2ccccc2[N+](=O)[O-])c(OC)c1 -1.5%, COC(=O)C1=C(C)NC(C)=C([N+](=O)[O-])C1c1ccccc1C(F)(F)F (stereo unspecified) -0.9%, O=c1[nH]c2ccc(Cl)cc2c(O)c1Cc1ccccc1 3.4%, O=C(NC(=S)Nc1ccc2c(c1)C(=O)c1ccccc1C2=O)c1ccc(F)cc1 -25.8%, Cc1ccccc1NC(=O)CC(O)(C(F)(F)F)C(F)(F)F -6%, Nc1cc(Cl)nc(N/N=C/c2c(O)ccc3ccccc23)n1 13.3%, N#CC1=C(N)C(C#N)(C#N)C(c2cccnc2)C2CC(c3ccccc3)CC=C12 (stereo unspecified) 47.2%, O=C(COc1cccc2cccnc12)Nc1ccccc1 5.4%, Cc1onc(-c2c(F)cccc2Cl)c1C(=O)NCCO -4%, CC(=O)Nc1cccc(NC(=O)Nc2ccc(F)cc2F)c1 19.6%, CN1C(=S)N(c2ccccc2)C(=O)/C1=C/c1ccco1 -16.2%, Cc1ccc(-n2c(=O)c3ccccc3n(CC(=O)NCc3ccco3)c2=O)cc1 -5.8%, CCOc1cc(NC(=S)NCc2ccco2)c(OCC)cc1NC(C)=O 7.1%, Cn1c(=O)[nH]c(=O)c2c1nc(N1CCOCC1)n2CC(O)COc1ccc2ccccc2c1 (stereo unspecified) 6.5%, COc1ccc(O)c(C=Nc2cc(C)on2)c1 23.9%, C=CCOc1c(Cl)cc(CNc2ccc3[nH]c(=O)[nH]c3c2)cc1OC 35%, Cn1c2ccccc2c2ncn(CCC3=CCCCC3)c(=O)c21 9.7%, COc1ccc(-c2nc(C#N)c(N3CCN(c4cccc(Cl)c4)CC3)o2)cc1OC 4.2%, Cc1ccccc1NC(=S)N1CCOCC1 -2.1%, O=C(COC(=O)c1nc(Cl)ccc1Cl)Nc1ccc2c(c1)OCO2 8.3%, COc1ccc(OC)c(-c2nc3cc4ccccc4cc3nc2-c2ccccc2)c1 10.1%, O=C(CN1CCN(Cc2ccccc2)CC1)N1CCCc2c1c(=O)oc1ccc(O)cc21 3.1%, O=[N+]([O-])c1c(NCCO)cc(N2CCN(Cc3ccc4c(c3)OCO4)CC2)c2nonc12 49.1%, CC[n+]1ccc(C)c2cc(P(=O)(c3ccccc3)c3ccccc3)ccc21 18.4%, CC1CC(NC(=O)c2ncn[nH]2)CC(C)(C)C1 (stereo unspecified) -12.5%, COc1ccc(C(=O)N/C(=C/c2cccs2)c2nc3ccccc3[nH]2)cc1OC 3.9%, CC(C)NC(=O)COc1ccccc1C#N -4.6%, CCCC(=O)c1cc(F)c(N2CCN(S(=O)(=O)c3ccccc3)CC2)cc1C 14.8%, O=C(C1CCCCN1S(=O)(=O)c1ccccc1)N1CCN(C(c2ccccc2)c2ccccc2)CC1 (stereo unspecified) 9.8%, COc1cccc(C2=NOC(C(=O)NC(C)C)C2)c1 (stereo unspecified) 3.6%, Cc1ccc(NC2=C(NCCO)C(=O)c3ccccc3C2=O)cc1 47.8%, CSc1ccc(C#N)cc1NC(=O)c1ccccc1C -2.5%, COc1ccc(CNS(=O)(=O)NCc2ccc(OC)c(OC)c2)cc1 -3.8%, Cn1c(NC(=O)C2CCCO2)cc(=O)n(C)c1=O (stereo unspecified) 42.3%, COC1CCCN(Cc2cn(C)nc2-c2ccc(Oc3ccccc3)cc2)C1 (stereo unspecified) 8.1%, COc1ccc(N(C(=O)Cn2nnc3ccccc32)C(C(=O)NC(C)(C)C)c2ccc(OC)c(O)c2)cc1 (stereo unspecified) -4%, Cc1ccc(-c2cn3c(n2)SCC3)cc1 1%, Cc1cccc(Cn2ccc(NC(=O)c3cccnc3)n2)c1 -9.3%, O=[N+]([O-])c1cccc(-c2ccc(C(=S)N3CCOCC3)o2)c1 47%, NS(=O)(=O)c1ccc(CCNC(=O)c2ccc(S(=O)(=O)N3CCCCC3)cc2)cc1 -2.8%, Cc1cc(S(=O)(=O)Nc2ccc(F)cc2)c(C)s1 5%, O=C(c1noc2c1CCCC2)N1CCN(c2ccccc2)CC1 3.6%, CCCCCCn1c(=O)[nH]c2nc3cc(N)c(C)cc3nc2c1=O 49.7%, Cc1ccc(NCCC(=O)c2cccs2)cc1Cl 18.9%, O=C(CSc1nc2ccccc2n1CC(=O)N1CCCC1)NCc1ccc2c(c1)OCO2 -0.8%, COC(=O)c1ccc(C(=O)Nc2ccc(C(C)C)cc2N)cc1 -2.9%, Cc1nc2ccc(Cl)cc2nc(C)/c1=N\O 32.9%, COc1ccc(N2C(C(C)=O)=NN(c3ccccc3)C2c2cccs2)cc1 (stereo unspecified) 10.7%, COc1ccc(C(=O)O/N=C(/C)c2cccs2)cc1 -4.4%, COc1ccc(C(=O)NC(=S)NNC(=O)c2ccc(NC(=O)C(C)C)cc2)cc1 -10.9%, COc1cccc(C2CC(c3ccc(C(C)C)cc3)n3nc(N)nc3N2)c1 (stereo unspecified) 11.2%, CCOC(=O)c1c(C)oc2c1c(C=NCc1ccccn1)c(O)c1ccccc12 32.6%, O=[N+]([O-])c1cccc(-c2nc(N3CCOCC3)c3ccccc3n2)c1 -8.1%, O=[N+]([O-])c1ccccc1S(=O)(=O)N1CCN(Cc2ccsc2)CC1 7.8%, CC1CCN(CC(=O)Nc2sc3c(c2C#N)CCC3)CC1 -6.5%
